L3MBTL1 inh = blocks human L3MBTL1. Q9Y468. AlphaScreen L3MBTL1–H3K9me1 peptide binding. Potency, µM (series often up to 57.1 µM), without a hit: at the top dose activity, negative = inhibition, actives largely listed as inhibitors. 230,000 compounds, 0.66% hits; note: % is set by controls: 0 for no effect and ±100 for the full control effect; nearly all actives have a fitted effect of over 60% in size
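L3MBTL1 (50 nM) pre-complexed 30 min with biotinylated H3(1-15)K9me1 peptide (75 nM), then compounds added for 30 min at room temperature; AlphaScreen streptavidin donor/nickel chelate acceptor beads (10 ug/mL final) read after 30 min dark incubation.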
G9a inh = inhibitors of human histone lysine methyltransferase G9a. Q96KQ7. G9a H3K9 monomethylation, AlphaScreen, 2 h. Potency, µM (titrated, usually from 102 µM), without a hit: top-dose activity, negative = inhibition, actives largely listed as inhibitors. 350,000 compounds, 8.8% hits. AID 504332; note: % is set by controls: 0 for no effect and ±100 for the full control effect; nearly all actives have a fitted effect of over 75% in size
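Methyltransferase reactions run at room temperature for 2 h (20 nM enzyme, 500 nM biotin-H3K9 peptide, 20 uM SAM) after a 15 min compound preincubation; product detected by AlphaScreen beads and anti-H3K9me1 antibody.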
Sfp PPTase inh = inhibitors of Bacillus subtilis Sfp phosphopantetheinyl transferase | Q9F4F7 | Biochemical Sfp PPTase activity, qHTS | Potency, µM, inactives show largest response in the series, negative = inhibition, hits mostly inhibitors | 310,000 compounds, 3.5% hits | AID 1490;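 note: the enzyme is Sfp with the accession as filed and its product quenches rhodamine fluorescence; 0% = enzyme reaction without inhibitor and -100% = no enzyme wells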
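Fluorescence-quenching assay with 15 nM Sfp, 5 uM rhodamine-CoA and 12.5 uM BHQ-2-labelled ybbR peptide in pH 7.6 Hepes/MgCl2 buffer. Enzyme was pre-incubated with compound for 15 min at room temperature. Rate was taken from the 30-min fluorescence change (525/598 nm).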
HP1b binding inh = HP1-beta chromodomain-methylated histone interaction inhibition; P83916; AlphaScreen HP1-beta / biotin-H3K9me3 peptide binding; Potency, µM (titrated, usually from 114 µM), inactives show top-dose activity change, negative = inhibition, usual class: inhibitors; 390,000 compounds, 0.56% hits; AID 540317; note: nearly all actives have a fitted effect of over 70% in size
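AlphaScreen: HP1-beta (50 nM) preformed 30 min with biotin-H3(1-18)K9me3 peptide (50 nM) in PBS pH 7.4, 0.01% Tween-20. Compound added for 30 min at RT, then streptavidin donor/nickel chelate acceptor beads (10 ug/mL) for 30 min.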
JMJD2A Tudor = JMJD2A Tudor domain (human) inhibition. AlphaScreen JMJD2A-Tudor / H3K4me3 peptide binding. 390,000 compounds, 4.4% hits. Potency, µM (highest dose often 114 µM), for the others: top-dose activity change, negative = inhibition, actives largely listed as inhibitors. AID 504339. O75164; note: % is set by controls: 0 for no effect and ±100 for the full control effect; nearly all actives have a fitted effect of over 50% in size
BAZ2B inh = blocks human BAZ2B | Q9UIF8 | Potency, µM (doses to about 114 µM), without a hit: at the highest dose activity change, negative = inhibition, most hits filed as inhibitors | AlphaScreen BAZ2B-H3K14Ac peptide displacement | 360,000 compounds, 4.4% hits; note: % is set by controls: 0 for no effect and ±100 for the full control effect; nearly all actives have a fitted effect of over 60% in size
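BAZ2B 50 nM plus b-H3(5-23)K14Ac 50 nM, PBS pH 7.4/0.01% Tween-20, 30 min RT; compound added (max 110 uM), 30 min RT; streptavidin donor/Ni-chelate acceptor beads 10 ug/mL final, 20 min dark; AlphaScreen read.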
Starred values were filed as active, the others as inactive; [ ] = another dose, or the depositor's remark. Hits are enriched below; roughly 12% of the tested compounds scored in any of these assays. Calls come from the whole dose curve; as a rule, active = well fitted curve in the direction sought with a large enough effect; inconclusive = small, poorly fitted or top-dose-only effect, or another doubt; inactive = no such curve, though single readings can be large; an effect the other way counts as inactive or inconclusive. Potency is the fitted concentration of half-maximal effect.

Screening COc1ccccc1-c1cc2nc(C)c(CCC(=O)NCc3ccco3)c(C)n2n1 returned L3MBTL1 inh -3%, G9a inh 50µM*, Sfp PPTase inh 10%, HP1b binding inh 13%, JMJD2A Tudor inconclusive and BAZ2B inh -9%.
Screening O=C1CC(c2ccco2)Sc2nc3ccccc3n21 (stereo not drawn) returned L3MBTL1 inh -9%, G9a inh 45µM*, Sfp PPTase inh inconclusive, HP1b binding inh 19%, JMJD2A Tudor 79µM* and BAZ2B inh -32%.
COc1ccc2c(=O)ccoc2c1 was read as Sfp PPTase inh 2%.
`Cc1csc(=Nc2ccccc2)n1C` gave L3MBTL1 inh -6%, G9a inh inconclusive, Sfp PPTase inh -8%, HP1b binding inh 29%, JMJD2A Tudor -13% and BAZ2B inh 50µM*.
Screening C=CCn1c(C(C)NC(=O)c2ccccc2C)n[nH]c1=S (stereo not drawn) returned L3MBTL1 inh -11%, G9a inh 20µM*, Sfp PPTase inh -1%, HP1b binding inh 44%, JMJD2A Tudor 7.9µM* and BAZ2B inh -4%.
CCCOc1ccc(N2C(=O)C3ON(c4ccccc4)C(c4ccc(O)c(OC)c4)C3C2=O)cc1 (stereo not drawn) was read as G9a inh 50µM*, Sfp PPTase inh 14%, HP1b binding inh 19%, JMJD2A Tudor -25% and BAZ2B inh -19%.
`COc1ccc2cc3c(N)nn(C(=O)c4ccc(OC)c(OC)c4)c3nc2c1` gave L3MBTL1 inh 14%, G9a inh inconclusive, HP1b binding inh 27%, JMJD2A Tudor -27% and BAZ2B inh 79µM*.
`COc1ccccc1CCNC(=O)c1cccn1-c1nnc(N2CCCC2)s1` gave G9a inh -6%[59 µM], HP1b binding inh 23%, JMJD2A Tudor 0% and BAZ2B inh -15%.
COc1cc(NC(=O)C2=C(N3CCOCC3)/C(=C\c3ccc(N(C)C)cc3)CCC2)cc(OC)c1OC was read as L3MBTL1 inh -15%, G9a inh inconclusive, Sfp PPTase inh -20%, HP1b binding inh inconclusive, JMJD2A Tudor 28µM* and BAZ2B inh 40µM*.
`CCCOc1ccccc1OCC(=O)Nc1cc(Cl)ccc1-n1cncn1` gave L3MBTL1 inh 3%, G9a inh 45µM*, HP1b binding inh 18%, JMJD2A Tudor -1% and BAZ2B inh 5%.
Screening O=C1c2cc(Br)ccc2O[C@@H](c2ccc3c(c2)OCO3)[C@@H]1O returned Sfp PPTase inh -8%.
Screening CCOc1ccc(-c2n[nH]c(=S)o2)cc1 returned L3MBTL1 inh 3%, G9a inh 5µM*, Sfp PPTase inh 1%, HP1b binding inh 23% and JMJD2A Tudor inconclusive.
For COCc1cc(=O)[nH]c(SCCS(=O)(=O)c2ccc(Cl)cc2Cl)n1 the results were L3MBTL1 inh 1%, G9a inh inconclusive, Sfp PPTase inh 79µM*, HP1b binding inh 69%, JMJD2A Tudor -12% and BAZ2B inh -13%.
CCOc1cccc2cc(-c3nc4sc5c(c4c(=O)[nH]3)CCC(C(C)(C)C)C5)c(=O)oc12 (stereo not drawn) was read as G9a inh -10%[59 µM], HP1b binding inh 18%, JMJD2A Tudor -10% and BAZ2B inh -27%.
Screening CC1=CC(C)=Nc2ccccc2N1 returned G9a inh 40µM*, Sfp PPTase inh -6%, HP1b binding inh 20%, JMJD2A Tudor -13% and BAZ2B inh inconclusive.
`Cc1ccccc1C(=O)NNC1=NCCC1` gave G9a inh 2µM*, Sfp PPTase inh -6%, HP1b binding inh -13%, JMJD2A Tudor 1.6µM* and BAZ2B inh inconclusive.
